Assay [1] is described as follows: yeast TOR pathway RPL19A-GFP modulators, primary screen, cell-based, S. cerevisiae, multiplex flow cytometry (AID 1862; in the data active = percent of DMSO control GFP below about 86%;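 note: lower values mimic rapamycin by blocking the RPL19A rise seen in DMSO cells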). The following applies: S. cerevisiae RPL19A-GFP strain, flow cytometry fluorescence, 3 h; at 10 µM; stronger effect = lower value. On the technique in general: Flow cytometry measures light scatter and fluorescence of single cells or particles in a stream.

Assay [2] is described as follows: modulators of MEP2-GFP levels in yeast, primary screen, S. cerevisiae, multiplex flow cytometry (AID 1867;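 active = GFP response, as percent of the DMSO control, above the screen-wide mean plus 3 SD, about 139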;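 note: median GFP channel fluorescence of barcode-gated MEP2-GFP cells measured by flow cytometry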). To be noted: S. cerevisiae MEP2-GFP strain, 3 h, at 10 µM, stronger effect = higher value, 100% means same as DMSO wells.
Assay [3] in a line: modulators of CIT2-GFP expression in yeast, primary screen, S. cerevisiae, GFP fusion, multiplex flow cytometry (AID 1870;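 active = percent response above a set limit, the screen-wide mean plus 3 SD, cut at about 130% in these data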;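 note: barcoded CIT2-GFP strain pooled with four other GFP strains with rapamycin as positive control; median GFP fluorescence per well over plate mean of DMSO wells so 100% = DMSO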). The following applies: 3 h, at 10 µM, stronger effect = higher value.
A short description of assay [4]: modulators of LAP4-GFP expression in yeast, primary screen, S. cerevisiae, multiplex flow cytometry (AID 1873;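 active = GFP signal, as percent of the solvent control, above the screen mean plus 3 SD, about 149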). The following applies: 3 h, at 10 µM, stronger effect = higher value.
Assay [5] can be described thus: modulators of AGP1-GFP expression in yeast TOR pathway, primary screen, cell-based, multiplex flow cytometry, S. cerevisiae (AID 1887;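 active = GFP signal above the screen-wide mean plus 3 SD, that is over about 124.5% of the solvent control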;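 note: AGP1-GFP fusion strain of S. cerevisiae within a five-strain barcoded multiplex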). The following applies: 3 h, at 10 µM, stronger effect = higher value.
A short description of assay [6]: inhibitors of CD8+ T cell-vesicle binding, pilot screen, LFA-1/ICAM-1 modulator project, MLPCN validation set, flow cytometry (AID 2523;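 active = response below a set limit, under 55% cells CD8-positive and vesicle-bound, and CD8 cells' 90th-percentile brightness under 279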;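 for vesicle binding response: mean PE anti-B7-1 fluorescence of CD8+ cells relative to row control; 100% = QL9-loaded vesicles with DMSO vehicle in the same plate row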). The following applies: 2C mouse CD8+ T cells, at 7 µM, stronger effect = lower value; double positive events: measured here: CD8+/vesicle+ event percentage.
Assay [7] addresses Integrin beta-1 (Homo sapiens) + Integrin alpha-4 (Homo sapiens) (UniProt P13612+P05556). Description: inhibition of HUTS-21 binding to VLA-4, pilot screen, VLA-4 allosteric modulator project, U937 cells, HUTS-21 mAb, flow cytometry, validation set (AID 2674;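 active = inhibition above 50%, about 3 SD of the validation set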;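 note: antibody binding induced by the VLA-4 ligand LDV present at three times its Kd; 0% = LDV ligand with antibody and no compound and 100% = antibody without LDV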). To be noted: HUTS-21 LIBS mAb binding, at 6.7 µM, stronger effect = higher value, binding induced by LDV ligand.
A short description of assay [8]: superoxide lowering in aged yeast cells, pilot screen, validation compound set (AID 2706;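 active = superoxide response below 65% of plate, a cut near 3 SD across the whole screen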;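 note: yeast exposed to compound for one week at 30 degrees C before staining; 100% = mean of all compound wells on the same plate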). To be noted: S. cerevisiae aging, superoxide DHE fluorescence; at 10 µM; stronger effect = lower value.
The target of assay [9] is Beta-adrenergic receptor kinase 1 (Homo sapiens) (UniProt P25098). Description: GRK2 binders displacing RNA aptamer, biochemical, validation, human GRK2, bead flow cytometry (AID 488806;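 active = aptamer binding inhibition above 30%, about 3 SD of noise from non-fluorescent compounds; inactive = inhibition at or below 30%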). The following applies: bead-bound GRK2, FAM-aptamer displacement, at 10 µM, stronger effect = higher value.
Assay [10] has as its target Beta-2 adrenergic receptor (Homo sapiens) (UniProt P07550). Description: beta2AR agonists driving receptor internalization, pilot screen, cell-based, FAP fluorogen, flow cytometry, validation set (AID 504459;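 active = percent response above 42, roughly 3 SD of non-fluorescent test compounds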;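 note: agonist-driven loss of surface beta2AR via internalization measured by FAP dye flow cytometry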). To be noted: Am2.2-beta2AR cells, FAP surface receptor flow cytometry; at 10 µM; stronger effect = higher value.
The target of assay [11] is AP-2 complex subunit beta (Homo sapiens) (UniProt P63010). In words: inhibitors of arrestin peptide binding to AP2, pilot screen, biochemical, validation set, GST-AP2 beads, flow cytometry (AID 504541;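 active = inhibition above 54%, about 3 SD of non-fluorescent compounds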;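 note: AP2 carries R879A mutation and is captured from E. coli lysate; bead-bound FITC arrestin peptide fluorescence measuring arrestin peptide binding to AP2; 0% = DMSO wells and 100% = excess unlabeled arrestin peptide control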). The following applies: FITC arrestin peptide, at 10 µM, stronger effect = higher value, AP2 beta2 appendage fragment, R879A mutant.
A short description of assay [12]: yeast V-ATPase proton transport modulators, S. cerevisiae, pHLuorin, HTS validation (AID 504600; in the data active = response above about 15%;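 note: plate controls were DMSO for no effect and reference compound for full effect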). To be noted: S. cerevisiae pHLuorin cytosolic pH, at 10 µM, stronger effect = higher value.
The subject of assay [13] is anti-desmoglein-3 scFv antibody binding to human DSG3. In words: inhibitors of anti-DSG3 scFv binding to DSG3, pilot screen, biochemical, validation compound set, bead-based, flow cytometry (AID 588368;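 active = binding below the plate cutoff, the plate median minus 3 SD, with a reading above zero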;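 note: signal is the median channel fluorescence of bead-bound GFP antibody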). The following applies: Protein G beads, DSG3-Fc, scFv-GFP binding, at 10 µM, stronger effect = lower value.
The nature of assay [14]: inhibitors of fungal efflux pumps CDR1, CDR2, MDR1, pilot screen, validation compound set, multiplex, phenotypic (AID 588506;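 active = efflux inhibition above 0.42, the validation set average plus 4 SD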;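 note: Nile Red retained in cells so higher fluorescence means more efflux inhibition; 0 = negative control wells and 1 = enniatin B 25 µM full block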). To be noted: S. cerevisiae pump-expressing triplex, Nile Red efflux flow cytometry; at 10 µM; stronger effect = higher value; the pumps come from Candida albicans.
In assay [15] the target is ATP-binding cassette sub-family B member 6 (Homo sapiens) (UniProt Q9NP58). Description: ABCB6 transporter inhibitors, pilot screen, K562-ABCB6 cells, flow cytometry, validation set (AID 588550).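 Note: 0% = DMSO wells and 100% = benzethonium chloride 70 µM positive control.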 To be noted: K562-ABCB6 porphyrin accumulation, 1 h, at 10 µM, stronger effect = higher value.
A short description of assay [16]: promoters of myeloid differentiation in arrested cells, primary screen, cell-based, GFP/MAC1 double positive, flow cytometry, validation set (AID 588685;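 active = differentiation response of at least 50%, scaled between solvent and reference control, from cells with both markers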;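 note: compound exposure lasts four days before antibody staining and flow analysis; 0% = DMSO wells and 100% = 5 µM fulvestrant positive control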). The following applies: ER-HoxA9 marrow cells, stronger effect = higher value, normalized: vehicle 0, fulvestrant 100.

The values that follow come from PubChem BioAssay.

Results filed as inconclusive are left out. Calls of active or inactive are those of the source.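 Rule for the calls, unless noted: active = inhibition above the screen-wide mean plus 3 SD, about 51%; inactive = the rest.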

Sequence of ATP-binding cassette sub-family B member 6 (Homo sapiens) (Q9NP58 whole entry, looked up): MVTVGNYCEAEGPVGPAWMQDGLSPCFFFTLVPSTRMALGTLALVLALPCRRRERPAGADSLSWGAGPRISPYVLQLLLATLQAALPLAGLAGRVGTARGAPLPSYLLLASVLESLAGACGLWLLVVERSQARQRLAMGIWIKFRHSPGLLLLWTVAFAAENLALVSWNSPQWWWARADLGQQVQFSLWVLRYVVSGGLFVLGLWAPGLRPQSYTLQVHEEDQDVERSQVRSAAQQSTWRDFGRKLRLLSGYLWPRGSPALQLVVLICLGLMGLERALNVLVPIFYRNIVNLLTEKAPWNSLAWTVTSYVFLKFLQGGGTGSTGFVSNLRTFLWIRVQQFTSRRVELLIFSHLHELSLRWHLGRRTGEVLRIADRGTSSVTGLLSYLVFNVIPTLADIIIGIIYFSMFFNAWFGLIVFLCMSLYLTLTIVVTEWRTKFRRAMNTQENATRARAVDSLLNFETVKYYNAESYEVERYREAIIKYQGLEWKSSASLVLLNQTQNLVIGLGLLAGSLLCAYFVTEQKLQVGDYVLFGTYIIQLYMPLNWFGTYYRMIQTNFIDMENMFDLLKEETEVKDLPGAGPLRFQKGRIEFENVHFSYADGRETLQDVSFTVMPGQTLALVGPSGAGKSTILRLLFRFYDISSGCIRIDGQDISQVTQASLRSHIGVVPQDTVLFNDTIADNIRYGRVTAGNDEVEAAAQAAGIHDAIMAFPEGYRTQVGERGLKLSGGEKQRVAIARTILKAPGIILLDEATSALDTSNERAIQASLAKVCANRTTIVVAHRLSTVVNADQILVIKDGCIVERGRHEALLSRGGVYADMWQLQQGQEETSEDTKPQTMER
Sequence of AP-2 complex subunit beta (Homo sapiens) (P63010 whole entry, looked up, the tested form may be a part, one chain of several): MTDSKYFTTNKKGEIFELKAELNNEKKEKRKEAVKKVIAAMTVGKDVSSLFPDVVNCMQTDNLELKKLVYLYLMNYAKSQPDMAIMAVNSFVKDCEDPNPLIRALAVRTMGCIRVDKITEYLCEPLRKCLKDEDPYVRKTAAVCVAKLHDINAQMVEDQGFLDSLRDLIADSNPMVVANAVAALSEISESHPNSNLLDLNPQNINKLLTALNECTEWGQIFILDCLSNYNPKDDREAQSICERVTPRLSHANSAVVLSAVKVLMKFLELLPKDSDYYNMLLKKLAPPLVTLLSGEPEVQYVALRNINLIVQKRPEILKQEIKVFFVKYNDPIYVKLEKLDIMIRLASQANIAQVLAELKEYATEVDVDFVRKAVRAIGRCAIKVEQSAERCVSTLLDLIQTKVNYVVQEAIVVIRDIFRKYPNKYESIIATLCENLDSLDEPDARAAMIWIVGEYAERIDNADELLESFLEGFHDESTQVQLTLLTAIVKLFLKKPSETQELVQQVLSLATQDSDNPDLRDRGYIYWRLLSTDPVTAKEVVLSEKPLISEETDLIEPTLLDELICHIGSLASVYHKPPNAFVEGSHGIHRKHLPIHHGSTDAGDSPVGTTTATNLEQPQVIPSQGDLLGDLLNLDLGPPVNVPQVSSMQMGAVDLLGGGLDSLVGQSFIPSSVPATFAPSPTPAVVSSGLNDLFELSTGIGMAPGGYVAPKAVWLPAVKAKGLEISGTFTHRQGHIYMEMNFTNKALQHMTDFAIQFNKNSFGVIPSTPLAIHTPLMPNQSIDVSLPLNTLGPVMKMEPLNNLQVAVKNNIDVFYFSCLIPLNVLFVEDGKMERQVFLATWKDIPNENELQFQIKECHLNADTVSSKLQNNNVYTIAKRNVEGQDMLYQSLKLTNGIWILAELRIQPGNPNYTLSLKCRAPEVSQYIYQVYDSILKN
Sequence of Beta-2 adrenergic receptor (Homo sapiens) (P07550 whole entry, looked up): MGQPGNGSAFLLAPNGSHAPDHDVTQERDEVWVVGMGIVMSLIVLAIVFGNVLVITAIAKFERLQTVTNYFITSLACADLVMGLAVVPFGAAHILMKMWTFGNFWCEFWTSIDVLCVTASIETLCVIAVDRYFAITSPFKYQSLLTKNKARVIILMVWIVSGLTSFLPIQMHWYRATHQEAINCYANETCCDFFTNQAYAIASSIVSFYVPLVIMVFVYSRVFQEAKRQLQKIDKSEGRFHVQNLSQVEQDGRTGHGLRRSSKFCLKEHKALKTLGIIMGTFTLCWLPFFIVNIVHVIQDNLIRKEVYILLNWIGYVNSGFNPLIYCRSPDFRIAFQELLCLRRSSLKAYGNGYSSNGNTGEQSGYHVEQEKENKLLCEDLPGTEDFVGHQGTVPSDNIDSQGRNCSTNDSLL
Sequence of Beta-adrenergic receptor kinase 1 (Homo sapiens) (P25098 whole entry, looked up): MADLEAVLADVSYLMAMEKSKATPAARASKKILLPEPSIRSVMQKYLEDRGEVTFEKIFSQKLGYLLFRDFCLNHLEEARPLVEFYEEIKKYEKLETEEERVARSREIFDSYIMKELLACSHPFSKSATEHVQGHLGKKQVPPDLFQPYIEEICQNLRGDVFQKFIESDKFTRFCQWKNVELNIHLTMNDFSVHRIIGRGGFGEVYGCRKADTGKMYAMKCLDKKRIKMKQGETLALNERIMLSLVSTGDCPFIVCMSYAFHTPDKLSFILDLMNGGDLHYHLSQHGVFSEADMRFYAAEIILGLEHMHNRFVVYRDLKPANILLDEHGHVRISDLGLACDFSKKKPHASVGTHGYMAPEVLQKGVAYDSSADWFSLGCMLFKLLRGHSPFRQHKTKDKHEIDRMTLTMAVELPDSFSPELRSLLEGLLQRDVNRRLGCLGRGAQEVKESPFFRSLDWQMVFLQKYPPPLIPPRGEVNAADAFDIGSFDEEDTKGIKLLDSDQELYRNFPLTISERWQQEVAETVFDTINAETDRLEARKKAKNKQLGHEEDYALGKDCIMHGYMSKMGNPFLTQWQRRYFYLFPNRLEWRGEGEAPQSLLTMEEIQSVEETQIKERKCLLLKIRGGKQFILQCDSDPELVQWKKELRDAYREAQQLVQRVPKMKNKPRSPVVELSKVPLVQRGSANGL
Sequence of Integrin beta-1 (Homo sapiens) + Integrin alpha-4 (Homo sapiens) (P05556 whole entry, looked up): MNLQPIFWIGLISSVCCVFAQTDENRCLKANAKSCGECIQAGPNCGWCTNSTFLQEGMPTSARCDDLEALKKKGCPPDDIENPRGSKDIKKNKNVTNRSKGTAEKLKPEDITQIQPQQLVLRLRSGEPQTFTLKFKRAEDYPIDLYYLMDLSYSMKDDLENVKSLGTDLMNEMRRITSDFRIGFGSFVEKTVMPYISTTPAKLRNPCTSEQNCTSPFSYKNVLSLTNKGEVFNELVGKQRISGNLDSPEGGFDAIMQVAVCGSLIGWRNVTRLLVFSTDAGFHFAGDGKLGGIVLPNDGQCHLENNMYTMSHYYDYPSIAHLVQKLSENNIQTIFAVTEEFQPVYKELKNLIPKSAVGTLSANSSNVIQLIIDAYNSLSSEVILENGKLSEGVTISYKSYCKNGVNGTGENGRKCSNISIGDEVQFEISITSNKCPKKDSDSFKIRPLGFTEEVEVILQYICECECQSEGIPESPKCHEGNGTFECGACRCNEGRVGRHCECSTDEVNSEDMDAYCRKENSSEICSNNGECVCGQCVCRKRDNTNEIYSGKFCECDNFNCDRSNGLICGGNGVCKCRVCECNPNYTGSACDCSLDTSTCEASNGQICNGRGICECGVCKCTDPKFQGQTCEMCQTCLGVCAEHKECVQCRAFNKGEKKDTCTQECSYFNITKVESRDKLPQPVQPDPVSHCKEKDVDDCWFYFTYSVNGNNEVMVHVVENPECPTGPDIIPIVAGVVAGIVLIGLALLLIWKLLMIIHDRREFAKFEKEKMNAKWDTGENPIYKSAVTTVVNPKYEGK
Sequence of Integrin beta-1 (Homo sapiens) + Integrin alpha-4 (Homo sapiens) (P13612 whole entry, looked up): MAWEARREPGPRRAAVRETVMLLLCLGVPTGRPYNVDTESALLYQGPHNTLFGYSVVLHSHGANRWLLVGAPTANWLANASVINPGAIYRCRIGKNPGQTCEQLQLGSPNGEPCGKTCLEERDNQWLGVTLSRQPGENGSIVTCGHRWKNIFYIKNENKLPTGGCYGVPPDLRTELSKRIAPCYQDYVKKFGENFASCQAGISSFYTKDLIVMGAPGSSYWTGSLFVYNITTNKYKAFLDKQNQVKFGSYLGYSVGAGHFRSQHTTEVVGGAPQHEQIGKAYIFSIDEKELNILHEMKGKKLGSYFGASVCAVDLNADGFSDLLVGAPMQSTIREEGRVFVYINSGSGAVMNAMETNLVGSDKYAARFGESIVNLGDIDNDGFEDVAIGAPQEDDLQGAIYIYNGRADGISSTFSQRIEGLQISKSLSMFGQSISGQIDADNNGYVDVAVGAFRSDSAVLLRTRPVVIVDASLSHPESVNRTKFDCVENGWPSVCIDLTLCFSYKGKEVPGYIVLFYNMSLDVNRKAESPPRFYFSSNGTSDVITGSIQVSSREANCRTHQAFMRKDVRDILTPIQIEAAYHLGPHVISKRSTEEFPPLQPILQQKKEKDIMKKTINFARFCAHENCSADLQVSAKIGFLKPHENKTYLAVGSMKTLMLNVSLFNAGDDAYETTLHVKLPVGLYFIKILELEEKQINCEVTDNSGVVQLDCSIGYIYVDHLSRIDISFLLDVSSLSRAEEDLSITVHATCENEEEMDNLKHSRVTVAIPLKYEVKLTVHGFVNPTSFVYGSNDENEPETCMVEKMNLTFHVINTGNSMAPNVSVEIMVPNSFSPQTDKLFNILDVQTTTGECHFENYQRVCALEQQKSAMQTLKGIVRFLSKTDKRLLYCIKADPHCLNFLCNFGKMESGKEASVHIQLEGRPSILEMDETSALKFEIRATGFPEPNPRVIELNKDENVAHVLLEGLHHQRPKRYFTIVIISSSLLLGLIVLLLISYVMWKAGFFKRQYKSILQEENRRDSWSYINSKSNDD

A word on the inhibition: it is the drop in the measured response relative to a control, in per cent. As for `CCNC(=S)N1CCN(CCN2C(=O)c3cccc4cccc(c34)C2=O)CC1`, the percent of DMSO control GFP in assay [1] was 103% (inactive). In addition, the results for the GFP response vs DMSO in assay [2] and in [4] were 97.7% (inactive) and 95.9% (inactive), respectively. Also, in assay [3], the percent response of DMSO control was 106% (inactive). Also, the GFP response, % of DMSO in assay [5] is 107% (inactive). The same compound came in with a double positive events in [6] of 63.5%. For the same compound, the vesicle binding response in assay [6] was 143% (inactive). The inhibition in [7] was -26.6% (inactive); in [11], -15.4% (inactive); in [15], -13% (inactive). Besides, in assay [8], the superoxide response (% of plate) is 96.9% (inactive). In addition, in [9], the aptamer binding inhibition was 0% (inactive). In addition, the response in assay [10] is -20.5% (inactive); in assay [12], 1.54% (inactive). Also, in assay [13], the binding (% of control) was 104% (inactive). For the same compound, the efflux inhibition (fraction of control) in [14] was -0.195 (inactive). In assay [16], the differentiation response was -8.96% (inactive).
Regarding `COc1ccc(/C=C/C(=O)c2cc3cccc(OC)c3oc2=O)cc1`, the percent of DMSO control GFP in assay [1] is 103% (inactive). Further, the GFP response vs DMSO in [2] and in [4] was 106% (inactive) each time. Also, the percent response of DMSO control in [3] is 103% (inactive). Moreover, in [5], the GFP response, % of DMSO is 95.7% (inactive). Besides, the double positive events in assay [6] was 57.4%. The vesicle binding response in assay [6] is 172% (inactive). In addition, the inhibition in [7] is -11.8% (inactive); in assay [11] it was 4.15% (inactive); in assay [15], -11% (inactive). Also, the superoxide response (% of plate) in assay [8] was 107% (inactive). For the same compound, the aptamer binding inhibition in assay [9] is 0% (inactive). Further, the response in assay [10] is 7.46% (inactive); in assay [12], 1.33% (inactive). Moreover, in [13], the binding (% of control) was 96% (inactive). The efflux inhibition (fraction of control) in assay [14] was 0.03 (inactive). Further, in assay [16], the differentiation response is 2.74% (inactive).
Consider `O=Cc1ccc(OC(=O)c2cccnc2)cc1`, for which the percent of DMSO control GFP in assay [1] is 101% (inactive). Besides, the GFP response vs DMSO in assay [2] is 91.9% (inactive); in [4] it was 78.6% (inactive). Moreover, the percent response of DMSO control in [3] was 107% (inactive). Also, the GFP response, % of DMSO in assay [5] was 99.5% (inactive). In assay [6], the double positive events was 58.7%. For the same compound, in assay [6], the vesicle binding response is 209% (inactive). Also, the results for the inhibition in assay [7], in [11] and in assay [15] were 2.3% (inactive), -1.7% (inactive) and 4% (inactive), respectively. The superoxide response (% of plate) in assay [8] was 98.5% (inactive). In addition, the aptamer binding inhibition in assay [9] was 1% (inactive). Also, the response was -10.5% (inactive) in assay [10] and 1.76% (inactive) in assay [12]. Moreover, in assay [13], the binding (% of control) is 93% (inactive). Further, the efflux inhibition (fraction of control) in assay [14] was 0.05 (inactive). In assay [16], the differentiation response was 16.8% (inactive).
Regarding `O=C(Nc1ccc(Cl)cn1)Nc1ccccc1Cl`, in assay [1], the percent of DMSO control GFP is 103% (inactive). Further, the GFP response vs DMSO in assay [2] is 105% (inactive); in assay [4], 111% (inactive). In assay [3], the percent response of DMSO control is 107% (inactive). In addition, the GFP response, % of DMSO in assay [5] is 102% (inactive). For the same compound, in assay [6], the double positive events is 64.5%. In addition, the vesicle binding response in [6] is 144% (inactive). Further, the inhibition in assay [7] was -3.77% (inactive); in assay [11] it was -8.05% (inactive); in assay [15] it was -4% (inactive). For the same compound, the superoxide response (% of plate) in assay [8] is 93.6% (inactive). The aptamer binding inhibition in assay [9] was 2% (inactive). For the same compound, the response in assay [10] was -0.99% (inactive); in [12], 23.4% (active). The binding (% of control) in assay [13] was 105% (inactive). In addition, in assay [14], the efflux inhibition (fraction of control) is -0.55 (inactive). For the same compound, the differentiation response in assay [16] is -11.9% (inactive).
With `COc1cc2c(cc1OC)-c1nnc(C)n1C(C)(C)C2`, in assay [1], the percent of DMSO control GFP was 100% (inactive). The figures for the GFP response vs DMSO in assay [2] and in [4] were 94.1% (inactive) and 102% (inactive), respectively. In addition, in [3], the percent response of DMSO control was 107% (inactive). Further, in assay [5], the GFP response, % of DMSO is 100% (inactive). This compound showed a double positive events in assay [6] of 59.4%. The vesicle binding response in assay [6] is 211% (inactive). The inhibition in assay [7] is -1.79% (inactive); in assay [11] it was -4.56% (inactive); in assay [15] it was 4% (inactive). Moreover, in assay [8], the superoxide response (% of plate) was 94.7% (inactive). In addition, the aptamer binding inhibition in assay [9] is 2% (inactive). The response was 3.64% (inactive) in assay [10] and 7.5% (inactive) in assay [12]. For the same compound, the binding (% of control) in assay [13] was 100% (inactive). Moreover, in [14], the efflux inhibition (fraction of control) was -0.21 (inactive). In addition, in [16], the differentiation response was -28% (inactive).
